Results filed as inconclusive are left out. Active and inactive are the calls of the source.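 The calls were made as follows, unless noted: active = GFP signal, as percent of the solvent control, above the screen mean plus 3 SD, about 149; inconclusive = no reading because the compound's own fluorescence upset strain identification; inactive = the rest.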
Tests used:
[1] = rapamycin-like changes in RPL19A-GFP expression – cell-based, S. cerevisiae, multiplex flow cytometry, primary screen (AID 1862; in the data active = percent of DMSO control GFP below about 86%;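 also: lower values mimic rapamycin by blocking the RPL19A rise seen in DMSO cells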); details: S. cerevisiae RPL19A-GFP strain, flow cytometry fluorescence, 3 h; at 10 µM; stronger effect = lower value
[2] = TOR pathway GLN3 branch reporter MEP2-GFP changes – S. cerevisiae, multiplex flow cytometry, primary screen (AID 1867;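 active = GFP response, as percent of the DMSO control, above the screen-wide mean plus 3 SD, about 139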;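 also: median GFP channel fluorescence of barcode-gated MEP2-GFP cells measured by flow cytometry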); details: S. cerevisiae MEP2-GFP strain, 3 h, at 10 µM, stronger effect = higher value, 100% means same as DMSO wells
[3] = TOR pathway RTG branch CIT2 reporter changes – S. cerevisiae, GFP fusion, multiplex flow cytometry, primary screen (AID 1870;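 active = percent response above a set limit, the screen-wide mean plus 3 SD, cut at about 130% in these data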;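 also: barcoded CIT2-GFP strain pooled with four other GFP strains with rapamycin as positive control; median GFP fluorescence per well over plate mean of DMSO wells so 100% = DMSO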); details: S. cerevisiae CIT2-GFP expression, 3 h, at 10 µM, stronger effect = higher value
[4] = TOR pathway LAP4-GFP level changes – S. cerevisiae, multiplex flow cytometry, primary screen (AID 1873); details: S. cerevisiae LAP4-GFP expression, 3 h, at 10 µM, stronger effect = higher value
[5] = yeast AGP1-GFP level changes, GLN3 branch – cell-based, multiplex flow cytometry, S. cerevisiae, primary screen (AID 1887;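 active = GFP signal above the screen-wide mean plus 3 SD, that is over about 124.5% of the solvent control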;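 also: AGP1-GFP fusion strain of S. cerevisiae within a five-strain barcoded multiplex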); details: 3 h, at 10 µM, stronger effect = higher value
[6] = reduced mouse 2C T cell binding to pMHC/ICAM-1 vesicles – MLPCN validation set, flow cytometry, LFA-1/ICAM-1 modulator project, pilot screen (AID 2523;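 active = response below a set limit, under 55% cells CD8-positive and vesicle-bound, and CD8 cells' 90th-percentile brightness under 279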;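 as to vesicle binding response: mean PE anti-B7-1 fluorescence of CD8+ cells relative to row control; 100% = QL9-loaded vesicles with DMSO vehicle in the same plate row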); details: 2C mouse CD8+ T cells, at 7 µM, stronger effect = lower value; double positive events: measured here: CD8+/vesicle+ event percentage
[7] = molecular target: Integrin beta-1 (Homo sapiens) + Integrin alpha-4 (Homo sapiens) (UniProt P13612+P05556); assay: alpha4beta1 integrin LIBS antibody binding reduction – U937 cells, HUTS-21 mAb, flow cytometry, validation set, VLA-4 allosteric modulator project, pilot screen (AID 2674;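 active = inhibition above 50%, about 3 SD of the validation set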;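 also: antibody binding induced by the VLA-4 ligand LDV present at three times its Kd; 0% = LDV ligand with antibody and no compound and 100% = antibody without LDV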); details: HUTS-21 LIBS mAb binding, at 6.7 µM, stronger effect = higher value, binding induced by LDV ligand
Integrin beta-1 (Homo sapiens) + Integrin alpha-4 (Homo sapiens), sequence (P05556 whole entry, looked up): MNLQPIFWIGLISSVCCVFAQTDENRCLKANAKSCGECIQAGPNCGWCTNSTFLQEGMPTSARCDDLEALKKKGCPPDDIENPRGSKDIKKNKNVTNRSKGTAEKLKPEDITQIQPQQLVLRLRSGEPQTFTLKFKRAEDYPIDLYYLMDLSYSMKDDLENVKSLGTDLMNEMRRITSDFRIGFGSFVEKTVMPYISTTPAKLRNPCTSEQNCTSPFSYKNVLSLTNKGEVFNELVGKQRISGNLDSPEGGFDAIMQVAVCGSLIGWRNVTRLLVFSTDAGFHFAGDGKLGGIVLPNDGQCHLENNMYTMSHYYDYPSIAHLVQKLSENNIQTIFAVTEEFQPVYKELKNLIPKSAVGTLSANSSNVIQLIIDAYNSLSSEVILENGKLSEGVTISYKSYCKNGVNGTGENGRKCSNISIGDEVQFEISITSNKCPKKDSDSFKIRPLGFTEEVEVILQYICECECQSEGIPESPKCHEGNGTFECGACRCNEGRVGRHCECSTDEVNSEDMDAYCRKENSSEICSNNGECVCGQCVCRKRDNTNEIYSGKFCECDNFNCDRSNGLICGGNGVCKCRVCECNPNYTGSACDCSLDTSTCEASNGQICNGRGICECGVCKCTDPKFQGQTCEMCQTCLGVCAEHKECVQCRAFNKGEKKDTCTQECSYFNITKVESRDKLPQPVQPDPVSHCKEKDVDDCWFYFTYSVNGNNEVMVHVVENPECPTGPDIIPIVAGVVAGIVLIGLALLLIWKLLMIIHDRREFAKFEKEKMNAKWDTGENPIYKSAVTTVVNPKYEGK
Integrin beta-1 (Homo sapiens) + Integrin alpha-4 (Homo sapiens), sequence (P13612 whole entry, looked up): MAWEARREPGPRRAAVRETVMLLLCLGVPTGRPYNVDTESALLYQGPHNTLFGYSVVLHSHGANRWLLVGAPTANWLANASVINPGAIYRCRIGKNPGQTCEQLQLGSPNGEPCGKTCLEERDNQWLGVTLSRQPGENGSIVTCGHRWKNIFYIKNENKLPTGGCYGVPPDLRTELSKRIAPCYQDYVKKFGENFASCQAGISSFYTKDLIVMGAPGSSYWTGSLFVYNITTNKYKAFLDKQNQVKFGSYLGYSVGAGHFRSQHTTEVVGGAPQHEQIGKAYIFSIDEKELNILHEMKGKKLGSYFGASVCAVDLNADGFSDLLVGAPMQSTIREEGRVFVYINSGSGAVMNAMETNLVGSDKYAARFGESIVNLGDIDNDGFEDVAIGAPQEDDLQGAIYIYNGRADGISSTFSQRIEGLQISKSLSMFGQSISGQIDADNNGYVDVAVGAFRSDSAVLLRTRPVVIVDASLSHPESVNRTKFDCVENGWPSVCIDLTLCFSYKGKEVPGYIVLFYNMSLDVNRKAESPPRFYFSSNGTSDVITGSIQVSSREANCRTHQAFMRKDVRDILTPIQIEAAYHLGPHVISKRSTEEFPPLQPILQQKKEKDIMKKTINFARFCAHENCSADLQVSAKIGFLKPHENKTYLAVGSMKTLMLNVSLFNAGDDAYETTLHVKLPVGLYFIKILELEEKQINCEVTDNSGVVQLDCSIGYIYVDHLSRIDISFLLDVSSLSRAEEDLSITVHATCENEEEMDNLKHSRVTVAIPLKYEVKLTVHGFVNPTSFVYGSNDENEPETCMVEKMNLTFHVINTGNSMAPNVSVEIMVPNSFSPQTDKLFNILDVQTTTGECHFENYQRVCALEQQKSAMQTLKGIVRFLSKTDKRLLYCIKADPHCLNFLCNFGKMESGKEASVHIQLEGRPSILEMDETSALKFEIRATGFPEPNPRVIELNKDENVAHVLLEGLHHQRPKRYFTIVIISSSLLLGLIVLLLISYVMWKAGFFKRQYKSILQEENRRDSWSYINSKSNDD

[8] = calorie-restriction mimetic ROS inhibitors, yeast – validation compound set, pilot screen (AID 2706;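 active = superoxide response below 65% of plate, a cut near 3 SD across the whole screen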;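 also: yeast exposed to compound for one week at 30 degrees C before staining; 100% = mean of all compound wells on the same plate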); details: S. cerevisiae aging, superoxide DHE fluorescence; at 10 µM; stronger effect = lower value
[9] = molecular target: Beta-adrenergic receptor kinase 1 (Homo sapiens) (UniProt P25098); assay: GRK2 binders displacing RNA aptamer, biochemical, validation, human GRK2, bead flow cytometry (AID 488806;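 active = aptamer binding inhibition above 30%, about 3 SD of noise from non-fluorescent compounds; inactive = inhibition at or below 30%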); details: bead-bound GRK2, FAM-aptamer displacement, at 10 µM, stronger effect = higher value
Beta-adrenergic receptor kinase 1 (Homo sapiens), sequence (P25098 whole entry, looked up): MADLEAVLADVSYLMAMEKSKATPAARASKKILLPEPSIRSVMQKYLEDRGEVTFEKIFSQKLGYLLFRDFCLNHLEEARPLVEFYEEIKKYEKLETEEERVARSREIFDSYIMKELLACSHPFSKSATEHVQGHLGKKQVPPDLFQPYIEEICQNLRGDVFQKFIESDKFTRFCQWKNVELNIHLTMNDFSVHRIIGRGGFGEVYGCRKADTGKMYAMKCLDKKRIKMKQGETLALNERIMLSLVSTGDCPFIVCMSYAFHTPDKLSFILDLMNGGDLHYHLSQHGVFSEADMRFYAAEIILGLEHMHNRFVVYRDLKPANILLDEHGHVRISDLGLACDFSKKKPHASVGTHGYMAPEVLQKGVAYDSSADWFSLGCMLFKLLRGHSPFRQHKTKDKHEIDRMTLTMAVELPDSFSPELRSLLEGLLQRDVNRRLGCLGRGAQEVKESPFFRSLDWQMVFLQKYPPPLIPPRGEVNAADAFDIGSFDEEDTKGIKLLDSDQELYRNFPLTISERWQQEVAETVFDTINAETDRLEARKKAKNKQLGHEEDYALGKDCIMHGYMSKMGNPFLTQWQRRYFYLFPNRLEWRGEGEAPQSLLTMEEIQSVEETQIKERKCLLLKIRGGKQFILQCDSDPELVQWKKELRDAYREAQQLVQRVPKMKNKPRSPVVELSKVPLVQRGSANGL

[10] = molecular target: Beta-2 adrenergic receptor (Homo sapiens) (UniProt P07550); assay: agonist-induced loss of surface beta2AR – cell-based, FAP fluorogen, flow cytometry, validation set, pilot screen (AID 504459;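 active = percent response above 42, roughly 3 SD of non-fluorescent test compounds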;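 also: agonist-driven loss of surface beta2AR via internalization measured by FAP dye flow cytometry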); details: Am2.2-beta2AR cells, at 10 µM, stronger effect = higher value
Beta-2 adrenergic receptor (Homo sapiens), sequence (P07550 whole entry, looked up): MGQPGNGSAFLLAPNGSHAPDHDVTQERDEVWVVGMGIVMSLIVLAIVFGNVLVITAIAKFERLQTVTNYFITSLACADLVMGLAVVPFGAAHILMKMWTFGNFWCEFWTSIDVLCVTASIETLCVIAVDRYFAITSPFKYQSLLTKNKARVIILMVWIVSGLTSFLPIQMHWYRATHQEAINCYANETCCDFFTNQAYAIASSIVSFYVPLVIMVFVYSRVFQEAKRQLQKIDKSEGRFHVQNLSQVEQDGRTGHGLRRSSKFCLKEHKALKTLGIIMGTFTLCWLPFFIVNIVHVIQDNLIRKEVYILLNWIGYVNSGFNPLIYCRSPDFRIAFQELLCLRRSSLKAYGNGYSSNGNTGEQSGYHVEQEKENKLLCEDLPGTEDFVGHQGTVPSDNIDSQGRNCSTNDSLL

[11] = molecular target: AP-2 complex subunit beta (Homo sapiens) (UniProt P63010); assay: beta-arrestin/AP2 interaction blockers – biochemical, validation set, GST-AP2 beads, flow cytometry, pilot screen (AID 504541;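 active = inhibition above 54%, about 3 SD of non-fluorescent compounds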;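 also: AP2 carries R879A mutation and is captured from E. coli lysate; bead-bound FITC arrestin peptide fluorescence measuring arrestin peptide binding to AP2; 0% = DMSO wells and 100% = excess unlabeled arrestin peptide control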); details: FITC arrestin peptide, at 10 µM, stronger effect = higher value, AP2 beta2 appendage fragment, R879A mutant
AP-2 complex subunit beta (Homo sapiens), sequence (P63010 whole entry, looked up, the tested form may be a part, one chain of several): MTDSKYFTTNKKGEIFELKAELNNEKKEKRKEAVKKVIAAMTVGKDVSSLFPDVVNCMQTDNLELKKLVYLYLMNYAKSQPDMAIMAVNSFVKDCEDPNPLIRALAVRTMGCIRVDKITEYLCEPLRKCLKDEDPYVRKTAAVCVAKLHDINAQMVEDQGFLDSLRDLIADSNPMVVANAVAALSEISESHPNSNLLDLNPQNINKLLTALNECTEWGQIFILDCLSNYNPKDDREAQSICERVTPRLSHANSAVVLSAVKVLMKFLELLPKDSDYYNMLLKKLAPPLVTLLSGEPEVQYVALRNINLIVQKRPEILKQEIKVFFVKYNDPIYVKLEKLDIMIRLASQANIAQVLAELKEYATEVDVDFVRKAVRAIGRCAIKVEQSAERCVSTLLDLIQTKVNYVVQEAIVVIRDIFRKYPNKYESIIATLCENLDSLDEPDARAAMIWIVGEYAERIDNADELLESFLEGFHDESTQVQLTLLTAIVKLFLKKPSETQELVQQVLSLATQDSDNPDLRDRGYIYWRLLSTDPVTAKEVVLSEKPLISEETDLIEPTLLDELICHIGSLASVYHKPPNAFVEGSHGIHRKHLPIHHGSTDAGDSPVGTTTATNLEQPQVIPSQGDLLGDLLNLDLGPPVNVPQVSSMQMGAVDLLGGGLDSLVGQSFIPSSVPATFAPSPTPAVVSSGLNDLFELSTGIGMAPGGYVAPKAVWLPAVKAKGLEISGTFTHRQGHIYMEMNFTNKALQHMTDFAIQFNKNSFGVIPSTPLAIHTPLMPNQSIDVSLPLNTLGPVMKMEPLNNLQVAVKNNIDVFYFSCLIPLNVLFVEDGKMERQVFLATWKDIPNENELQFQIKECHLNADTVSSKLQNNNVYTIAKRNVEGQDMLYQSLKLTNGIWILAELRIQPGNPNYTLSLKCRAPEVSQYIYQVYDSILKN

[12] = cytosolic pH regulators acting via V-ATPase – S. cerevisiae, pHLuorin, HTS validation (AID 504600; in the data active = response above about 15%;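 also: plate controls were DMSO for no effect and reference compound for full effect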); details: V-ATPase proton transport, at 10 µM, stronger effect = higher value
[13] = system: anti-desmoglein-3 scFv antibody binding to human DSG3; assay: blockers of pathogenic pemphigus antibody–desmoglein-3 binding – biochemical, validation compound set, bead-based, flow cytometry, pilot screen (AID 588368;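 active = binding below the plate cutoff, the plate median minus 3 SD, with a reading above zero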;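 also: signal is the median channel fluorescence of bead-bound GFP antibody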); details: Protein G beads, DSG3-Fc, scFv-GFP binding, at 10 µM, stronger effect = lower value
[14] = Nile Red efflux blockade in pump-expressing yeast – validation compound set, multiplex, phenotypic, pilot screen (AID 588506;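 active = efflux inhibition above 0.42, the validation set average plus 4 SD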;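 also: Nile Red retained in cells so higher fluorescence means more efflux inhibition; 0 = negative control wells and 1 = enniatin B 25 µM full block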); details: S. cerevisiae pump-expressing triplex, Nile Red efflux flow cytometry; at 10 µM; stronger effect = higher value; the pumps come from Candida albicans
[15] = molecular target: ATP-binding cassette sub-family B member 6 (Homo sapiens) (UniProt Q9NP58); assay: blockers of ABCB6-driven porphyrin uptake – K562-ABCB6 cells, flow cytometry, validation set, pilot screen (AID 588550;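 active = inhibition above the screen-wide mean plus 3 SD, about 51%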;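 also: 0% = DMSO wells and 100% = benzethonium chloride 70 µM positive control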); details: K562-ABCB6 porphyrin accumulation, 1 h, at 10 µM, stronger effect = higher value
ATP-binding cassette sub-family B member 6 (Homo sapiens), sequence (Q9NP58 whole entry, looked up): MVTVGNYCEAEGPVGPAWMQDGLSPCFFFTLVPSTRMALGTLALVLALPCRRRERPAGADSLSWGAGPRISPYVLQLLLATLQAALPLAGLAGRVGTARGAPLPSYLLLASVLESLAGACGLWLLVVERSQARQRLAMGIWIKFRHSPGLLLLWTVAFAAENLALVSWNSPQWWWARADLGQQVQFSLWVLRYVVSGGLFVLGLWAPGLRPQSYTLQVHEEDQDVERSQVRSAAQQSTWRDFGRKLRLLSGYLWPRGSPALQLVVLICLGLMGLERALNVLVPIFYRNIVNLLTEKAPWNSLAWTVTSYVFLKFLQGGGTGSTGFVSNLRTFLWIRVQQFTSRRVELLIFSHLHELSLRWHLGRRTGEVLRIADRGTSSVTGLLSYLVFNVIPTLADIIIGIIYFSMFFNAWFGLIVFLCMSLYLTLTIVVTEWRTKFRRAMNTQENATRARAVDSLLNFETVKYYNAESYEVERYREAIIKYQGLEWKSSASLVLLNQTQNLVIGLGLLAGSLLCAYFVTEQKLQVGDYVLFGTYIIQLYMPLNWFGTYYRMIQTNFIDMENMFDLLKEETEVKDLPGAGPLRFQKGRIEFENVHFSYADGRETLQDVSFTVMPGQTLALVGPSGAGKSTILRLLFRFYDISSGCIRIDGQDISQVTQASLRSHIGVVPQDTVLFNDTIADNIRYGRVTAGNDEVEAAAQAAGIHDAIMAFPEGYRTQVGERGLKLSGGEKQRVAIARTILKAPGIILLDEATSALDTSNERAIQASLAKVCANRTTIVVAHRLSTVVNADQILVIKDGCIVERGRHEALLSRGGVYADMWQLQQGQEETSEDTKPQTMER

[16] = AML differentiation inducers, ER-HoxA9 marrow cells – cell-based, GFP/MAC1 double positive, flow cytometry, validation set, primary screen (AID 588685;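 active = differentiation response of at least 50%, scaled between solvent and reference control, from cells with both markers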;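 also: compound exposure lasts four days before antibody staining and flow analysis; 0% = DMSO wells and 100% = 5 µM fulvestrant positive control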); details: stronger effect = higher value, normalized: vehicle 0, fulvestrant 100

CCn1nc(C(=O)O)c(=O)c2cc3c(cc21)OCO3
inactive: percent of DMSO control GFP [1] 103% | GFP response vs DMSO [2] 104% | percent response of DMSO control [3] 104% | GFP response vs DMSO [4] 90.7% | GFP response, % of DMSO [5] 98.3% | vesicle binding response [6] 726% | inhibition [7] 14.1% | superoxide response (% of plate) [8] 92.7% | aptamer binding inhibition [9] 2% | response [10] -7.41% | inhibition [11] -8.41% | binding (% of control) [13] 98.4% | efflux inhibition (fraction of control) [14] -0.1 | inhibition [15] -8% | differentiation response [16] 13.9%
active: response [12] 61.9%
55.1%: double positive events [6]

COc1cc(C(=S)N(C)C)ccc1O
inactive: percent of DMSO control GFP [1] 107% | GFP response vs DMSO [2] 104% | percent response of DMSO control [3] 113% | GFP response vs DMSO [4] 92.6% | GFP response, % of DMSO [5] 116% | vesicle binding response [6] 115% | inhibition [7] -11.8% | superoxide response (% of plate) [8] 92.7% | aptamer binding inhibition [9] -1% | response [10] 8.54% | inhibition [11] -1.41% | response [12] 3.06% | binding (% of control) [13] 101% | efflux inhibition (fraction of control) [14] -0.005 | inhibition [15] -8% | differentiation response [16] 15.9%
62.6%: double positive events [6]

O=C(COc1ccc2c(-c3ccccc3)cc(=O)oc2c1)NCc1cccs1
64.6%: double positive events [6]
inactive: percent of DMSO control GFP [1] 97.5% | GFP response vs DMSO [2] 96.6% | percent response of DMSO control [3] 85.4% | GFP response vs DMSO [4] 102% | GFP response, % of DMSO [5] 102% | vesicle binding response [6] 214% | inhibition [7] -3.67% | superoxide response (% of plate) [8] 92.2% | aptamer binding inhibition [9] -2% | response [10] -25.8% | inhibition [11] 26.5% | response [12] -7% | binding (% of control) [13] 102% | efflux inhibition (fraction of control) [14] 0.12 | inhibition [15] 14% | differentiation response [16] 6.83%

Cc1cccc(Nc2ccccc2C(=O)O)c1C
inactive: percent of DMSO control GFP [1] 99.5% | GFP response vs DMSO [2] 102% | percent response of DMSO control [3] 86.7% | GFP response vs DMSO [4] 114% | GFP response, % of DMSO [5] 102% | vesicle binding response [6] 236% | inhibition [7] 4.84% | superoxide response (% of plate) [8] 87.1% | aptamer binding inhibition [9] -1% | response [10] -5.24% | inhibition [11] -8.96% | response [12] -29.3% | binding (% of control) [13] 101% | efflux inhibition (fraction of control) [14] 0.08 | inhibition [15] 5% | differentiation response [16] -12.9%
65.8%: double positive events [6]

Cc1nc2c(c3c1[nH]c1ccccc13)C(=O)CC(C)(C)C2
inactive: percent of DMSO control GFP [1] 99.1% | GFP response vs DMSO [2] 114% | percent response of DMSO control [3] 86.3% | GFP response vs DMSO [4] 114% | GFP response, % of DMSO [5] 102% | vesicle binding response [6] 186% | inhibition [7] 6.4% | superoxide response (% of plate) [8] 99.2% | aptamer binding inhibition [9] 3% | response [10] 31.6% | inhibition [11] 6.18% | response [12] -1.94% | binding (% of control) [13] 98.9% | efflux inhibition (fraction of control) [14] 0.3 | inhibition [15] 1% | differentiation response [16] -5.6%
59.1%: double positive events [6]

CC(=O)Oc1ccc2c(=O)c(Oc3ccccc3[N+](=O)[O-])coc2c1
60.6%: double positive events [6]
inactive: percent of DMSO control GFP [1] 99.8% | GFP response vs DMSO [2] 131% | percent response of DMSO control [3] 111% | GFP response vs DMSO [4] 78.7% | GFP response, % of DMSO [5] 95.6% | vesicle binding response [6] 188% | inhibition [7] -0.33% | superoxide response (% of plate) [8] 121% | aptamer binding inhibition [9] 3% | response [10] -4.04% | inhibition [11] -1.47% | response [12] 0.8% | binding (% of control) [13] 101% | efflux inhibition (fraction of control) [14] -0.06 | inhibition [15] -4% | differentiation response [16] 0%

CC(NC(=O)c1cccnc1)C(=O)O (stereo not drawn)
53.1%: double positive events [6]
active: vesicle binding response [6] 54.6%
inactive: percent of DMSO control GFP [1] 105% | GFP response vs DMSO [2] 98.5% | percent response of DMSO control [3] 114% | GFP response vs DMSO [4] 78.6% | GFP response, % of DMSO [5] 90.5% | inhibition [7] -5.89% | superoxide response (% of plate) [8] 94.6% | aptamer binding inhibition [9] 4% | response [10] -9.77% | inhibition [11] 0.46% | response [12] -5.71% | binding (% of control) [13] 99.1% | efflux inhibition (fraction of control) [14] -0.1 | inhibition [15] 8% | differentiation response [16] -7.2%

CN1CCN(CC/C=C2/c3ccccc3Sc3ccc(S(=O)(=O)N(C)C)cc32)CC1
inactive: percent of DMSO control GFP [1] 102% | GFP response vs DMSO [2] 109% | percent response of DMSO control [3] 94.5% | GFP response vs DMSO [4] 109% | GFP response, % of DMSO [5] 94.8% | vesicle binding response [6] 202% | inhibition [7] 23% | superoxide response (% of plate) [8] 86% | aptamer binding inhibition [9] 4% | response [10] -1.99% | inhibition [11] -4.59% | response [12] 11% | binding (% of control) [13] 84.3% | efflux inhibition (fraction of control) [14] 0.02 | inhibition [15] 28% | differentiation response [16] -13.3%
68.4%: double positive events [6]

COc1ccc(C2CC(c3ccc([N+](=O)[O-])cc3)=NN2C(=O)c2ccccc2)cc1OC (stereo not drawn)
active: inhibition [11] 65.2% | efflux inhibition (fraction of control) [14] 0.59
64.6%: double positive events [6]
inactive: percent of DMSO control GFP [1] 97.1% | GFP response vs DMSO [2] 101% | percent response of DMSO control [3] 97% | GFP response vs DMSO [4] 108% | GFP response, % of DMSO [5] 116% | vesicle binding response [6] 211% | inhibition [7] 13.4% | superoxide response (% of plate) [8] 79.1% | aptamer binding inhibition [9] 4% | response [10] 6.46% | response [12] -0.24% | binding (% of control) [13] 92.9% | inhibition [15] 0% | differentiation response [16] -12.9%
